Screening results (PubChem BioAssay)
RE007 growth inh = less growth of the S. pombe RE007 Vpr strain; S. pombe RE007 Vpr strain, BacTiter-Glo ATP luminescence, 24 h; Potency, µM (doses to about 92.2 µM), hits mostly inhibitors; actives 0.21% (n = 360,000); active = well fitted falling curve with a large enough effect; inconclusive = small, poorly fitted or top-dose-only effect; inactive = no such curve, though single readings can be large or run the other way; also: nearly all actives have a fitted effect of over 50% in size
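Fission yeast RE007 carrying one integrated HIV-1 vpr copy, seeded at OD 0.01 in PMG+AL medium with 23 nL pinned compound. Grown 24 h at 30 degrees; viability read by BacTiter-Glo luminescence after 5 min.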
Sm TGR block = inhibitors of Schistosoma mansoni thioredoxin glutathione reductase; AID 485364; actives 3% (n = 360,000); Potency, µM (titrated, usually from 114 µM), actives largely listed as inhibitors; purified TGR, DTNB reduction, TNB absorbance 405 nm; also: nearly all actives have a fitted effect of over 60% in size
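First, TGR (20 nM dispensed) and NADPH were mixed with compound. Second, a 15 min room-temperature incubation followed. Third, further NADPH and then DTNB were added to start the reaction. Finally, TNB absorbance was monitored kinetically.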
LmPK inhibitor = inhibitors of Leishmania mexicana pyruvate kinase | Q27686 | purified LmPK, Kinase-Glo ATP luminescence, 1 h | AID 1721 | Potency, µM (top dose mostly 57.5 µM), most hits filed as inhibitors | actives 0.37% (n = 290,000)
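qHTS format; LmPK 0.1 nM; substrates PEP 0.5 mM and ADP 0.1 mM. One-hour room-temperature incubation, then coupled luciferase luminescence; 0.5 nM enzyme wells mark activation.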
Giardia FBPA inh = blocks Giardia fructose-bisphosphate aldolase activity; Potency, µM (highest dose often 59.6 µM), usual class: inhibitors; purified Giardia FBPA; actives 0.71% (n = 290,000); A8B2U2; AID 2451; also: nearly all actives have a fitted effect of over 55% in size
Target sequence (A8B2U2 whole entry, looked up): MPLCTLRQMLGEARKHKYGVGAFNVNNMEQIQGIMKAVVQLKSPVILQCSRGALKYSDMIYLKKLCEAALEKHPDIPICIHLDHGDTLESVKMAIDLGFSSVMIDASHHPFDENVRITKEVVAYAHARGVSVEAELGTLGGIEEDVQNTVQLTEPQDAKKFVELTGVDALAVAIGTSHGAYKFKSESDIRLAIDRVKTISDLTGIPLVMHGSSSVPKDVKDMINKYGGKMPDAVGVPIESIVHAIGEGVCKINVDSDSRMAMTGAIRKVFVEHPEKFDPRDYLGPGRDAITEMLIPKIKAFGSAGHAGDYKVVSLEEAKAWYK
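40 nM FBPA preincubated 10 min at RT with compound (up to 57.5 uM final), then substrate plus GAPDH/TPI/NAD/arsenate coupling and diaphorase/resazurin added. Fluorescence read after 20 min at RT, 525/598 nm.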
NS1 function inh = blocks influenza NS1 protein function | actives 0.4% (n = 270,000) | Potency, µM (series often up to 46.1 µM) | AID 2326; calls by dose curve; also: actives are rising curves; nearly all actives have a fitted effect of over 50% in size
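Recovery from NS1-induced slow growth read by OD600 in budding yeast switched to galactose assay medium (pH 6.0, -URA) at 1:100 dilution. Compound 23 nl per well; the matching strain lacking NS1 serves as control.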
Tb PYK inh = blocks Trypanosoma brucei pyruvate kinase. Q57TT1. TbPYK enzyme, Kinase-Glo Plus ATP luminescence, 45 min. Potency, µM (titrated, usually from 76.8 µM), hits mostly inhibitors. actives 0.12% (n = 410,000). AID 624173; also: nearly all actives have a fitted effect of over 50% in size
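Enzyme and substrate buffer are dispensed first and compound is pin-transferred. ADP at 130 uM final then starts the reaction, which runs 45 min at room temperature. Detection reagent is added for 10 min before luminescence is imaged.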
Large screens that a line does not name were inactive. In the library only some 3.5% were active in any assay of this set; here they are far more common. Unless noted, calls follow the shape of the dose curve; as a rule, active = well fitted curve in the direction sought with a large enough effect; inconclusive = small, poorly fitted or top-dose-only effect, or another doubt; inactive = no such curve, though single readings can be large; an effect the other way counts as inactive or inconclusive.

O=C(NC(=S)Nc1ccc(S(=O)(=O)Nc2nccs2)cc1)c1cccnc1	Sm TGR block 13µM
CCc1ccc(NC(=O)CCS(=O)(=O)c2ccc3c(c2)oc(=O)n3C)cc1	none (no result: RE007 growth inh, LmPK inhibitor, Giardia FBPA inh, NS1 function inh)
O=Nc1c(O)n(Cc2ccc(Cl)cc2Cl)c2ccccc12	RE007 growth inh 22µM
COc1cc(/C=C2/CC/C(=C/c3ccc(O)c(OC)c3)C2=O)ccc1O	Sm TGR block 44.7µM, NS1 function inh inconclusive
COc1ccc(C(=O)N(C)Cc2ccc(C)o2)cc1OC1CCN(C(C)=O)CC1	Sm TGR block 25.1µM
CCOc1ccc(NC(=S)NCc2ccc3c(c2)OCO3)cc1	Sm TGR block 5µM
CCc1cccc(C)c1NC(=O)CCn1c(=O)c2cccn2c2ccccc21	none (no result: RE007 growth inh, LmPK inhibitor, Giardia FBPA inh, NS1 function inh)
Cc1ccc(NC(=S)NCc2ccc3c(c2)OCO3)cc1	none
O=S(=O)(c1ccccc1)c1nc(-c2ccco2)oc1N1CCOCC1	none
Cc1ccc(S(=O)(=O)Nc2ccc(=O)n(Cc3ccc(Cl)c(Cl)c3)c2)cc1	Sm TGR block 39.8µM, Giardia FBPA inh inconclusive
O=C(CSc1nnc(-c2cccnc2)n1Cc1ccco1)N1c2ccccc2Sc2ccccc21	Sm TGR block 25µM
CSc1oc(-c2ccco2)nc1S(=O)(=O)c1ccc(F)cc1	Sm TGR block 45µM
C=CCn1c(CNC(=O)c2ccco2)nnc1SCC(=O)c1ccc(F)cc1	none
Cc1nc(NC(=O)c2ccccc2)sc1C	none
O=C(Nc1ccc(S(=O)(=O)N(Cc2ccccc2)c2ccccc2)cc1)c1ccc([N+](=O)[O-])cc1	none (no result: RE007 growth inh, LmPK inhibitor, Giardia FBPA inh, NS1 function inh)
CCN1C/C(=C/c2ccc(OC)c(O)c2)C(=O)/C(=C/c2ccc(OC)c(O)c2)C1	none (no result: NS1 function inh)
CC1(C)CC(=O)C(N=Nc2cccc(F)c2C#N)=C(O)C1	Sm TGR block 14.1µM
CCCSc1cc(NCCOC(=O)CCC)c([N+](=O)[O-])c2nonc12	Sm TGR block 2µM
CS(=O)(=O)c1ccc(C(=O)OCC(=O)NC23CC4CC(CC(C4)C2)C3)cc1[N+](=O)[O-]	Sm TGR block 2.8µM
COc1ccc(NC(=O)CSc2oc(-c3ccc(F)cc3)nc2S(=O)(=O)c2ccc(C)cc2)c(OC)c1	Sm TGR block 44.7µM (no result: RE007 growth inh, LmPK inhibitor, Giardia FBPA inh, NS1 function inh)
CCO[C@@H]1OC(C(=O)NCc2ccccc2)=C[C@H](c2ccc3c(c2)OCO3)[C@H]1CCCO	none
Cc1ccc(CCNC(=O)c2cn(C)c3ccc(S(=O)(=O)N4CCCCC4)cc3c2=O)cc1	Sm TGR block 22.4µM (no result: RE007 growth inh, LmPK inhibitor, Giardia FBPA inh, NS1 function inh)
Cc1ccc(COc2ccc(Br)cc2/C=N/O)cc1	RE007 growth inh 32µM
CCOC(=O)N1CCN(CCC(=O)c2ccc(Br)cc2)CC1	RE007 growth inh 35.5µM
Clc1ccc(C2Nc3cccc4cccc(c34)N2)c(Cl)c1	none (no result: Sm TGR block, LmPK inhibitor, Giardia FBPA inh, NS1 function inh)
Cc1ncc(CC(=O)n2cc(C(=O)c3cc(F)ccc3O)cn2)s1	none
Cc1ccc(S(=O)(=O)N/N=C\c2ccc([N+](=O)[O-])o2)cc1	RE007 growth inh inconclusive, Sm TGR block 20µM
Cc1ccc2nc3cc([N+](=O)[O-])cc([N+](=O)[O-])c3cc2c1	RE007 growth inh inconclusive, Sm TGR block 2.51µM (no result: NS1 function inh)
COCCNC(=O)c1cc(Sc2ccc(F)cc2F)nc2ccccc12	none (no result: RE007 growth inh, LmPK inhibitor, Giardia FBPA inh, NS1 function inh)
O=c1[nH]c2cc3c(cc2cc1CN(CCc1ccccc1)Cc1nnnn1C1CCCC1)OCCO3	Sm TGR block 45µM, Giardia FBPA inh inconclusive (no result: RE007 growth inh, Tb PYK inh)
COC(=O)CSC1=C(C#N)C(c2ccc(C)cc2)C2=C(CCCC2=O)N1 (stereo not given)	none
Nc1c(C(=O)NCc2ccco2)c2nc3ccccc3nc2n1CCN1CCCCC1	none
C#CCCCO/N=C1/C[C@@H](O)[C@@H](O)[C@@H]2[C@@H]3C(=O)N(c4cccc(Oc5ccccc5)c4)C(=O)[C@H]3CC[C@H]12	none (no result: RE007 growth inh, Sm TGR block, LmPK inhibitor, NS1 function inh, Tb PYK inh)
COc1ccc(-n2c(N)c(C(=O)NCc3ccco3)c3nc4ccccc4nc32)cc1OC	Sm TGR block 39.8µM, Giardia FBPA inh inconclusive
CCOC(=O)N1CCN(CCC(=O)c2ccc(OC)cc2)CC1	RE007 growth inh 28.2µM (no result: NS1 function inh)
Cc1ccc(C)c(NC(=O)CCN2C(=O)c3ccccc3Sc3ncccc32)c1	none (no result: RE007 growth inh, LmPK inhibitor, Giardia FBPA inh, NS1 function inh)
CCCn1c(=O)c(C(=O)Nc2ncccc2O)c(O)c2ccccc21	Giardia FBPA inh inconclusive
Cc1ccc(Cn2c(CN3CCC(C(=O)O)CC3)cc3ccccc32)cc1	none (no result: RE007 growth inh, LmPK inhibitor, Giardia FBPA inh, NS1 function inh)
Cc1c(NC(=O)c2ccccc2F)cccc1-c1nc2cccnc2s1	none (no result: RE007 growth inh, LmPK inhibitor, Giardia FBPA inh, NS1 function inh)
CCOc1ccc(NC(=O)c2ccco2)cc1	none
Cc1ccc(S(=O)(=O)N/N=C\c2ccc([N+](=O)[O-])o2)cc1C	none (no result: Giardia FBPA inh)
ClCc1nnc(-c2ccccc2)o1	Sm TGR block 50µM
O=[As](O)(O)c1ccc(Cc2ccc([As](=O)(O)O)cc2)cc1	none (no result: RE007 growth inh, Sm TGR block, LmPK inhibitor, Giardia FBPA inh, Tb PYK inh)
CCc1ccc(CN(C(=O)c2ccc(OC)cc2)C2CCS(=O)(=O)C2)cc1 (stereo not given)	none (no result: RE007 growth inh, LmPK inhibitor, Giardia FBPA inh, NS1 function inh)
NS(=O)(=O)c1ccc(NC(=S)NC(=O)/C=C/c2ccco2)cc1	Sm TGR block 40µM
C=CCN1C(=O)/C(=C/c2ccc(Br)s2)C(=O)NC1=S	RE007 growth inh inconclusive, Sm TGR block 2.5µM
